Test [1] in a line: qHTS assay to identify small molecule agonists of H2AX (AID 1224845; active = well fitted activation curve with a large enough effect in the signal ratio in the repeat runs, not every such curve was filed as active; the % refers to the signal ratio; note: potency is the fitted concentration of half-maximal effect). An outline of the steps: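 Wild-type CHO-K1 cells plated overnight, then exposed 3 hr at 37C to compounds at 15 concentrations (0.76% DMSO). Lysed, then HTRF anti-pH2AX(S139)-cryptate/anti-H2AX-d2 detection after 24 hr at room temperature; emissions 665 and 620 nm.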
A general note: In qHTS, concentration-response curves come from the screen itself.

Test [2] in a line: qHTS assay to identify small molecule agonists of the hypoxia (HIF-1) signaling pathway (AID 1224846; active = well fitted activation curve with a large enough effect in the signal ratio in the repeat runs, not every such curve was filed as active; the % refers to the signal ratio). In a few lines: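 Agonist mode reporter screen. ME-180 cells stably expressing bla under HRE control received test compounds in DMSO for 17 hrs (37C, 5% CO2), and beta-lactamase activity was then detected with the CCF4-AM FRET substrate.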
Test [3] is described as follows: qHTS assay to identify small molecule agonists of H2AX - cell viability counter screen (AID 1224847; calls by dose curve; note: nearly all actives have a fitted effect of over 30% in size; note: potency is the fitted concentration of half-maximal effect). An outline of the steps:
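CHO-K1 cells plated overnight at 37C, then exposed 3 h at 37C to compounds at 15 concentrations (0.76% DMSO final). Viability by CellTiter-Glo luminescence after 30 min at room temperature.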

Test [4] can be described thus: qHTS assay to identify small molecule agonists of the estrogen related receptor (ERR) signaling pathway from Tox21 library (AID 1224849; calls by dose curve; note: nearly all actives have a fitted effect of over 15% in size). Conditions: ERR reporter cell line, ONE-Glo luciferase, 18 h. An outline of the steps: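 Quantitative HTS in agonist format: NTP ERR cell line, compounds transferred in DMSO after 6 h plating, 18 h incubation at 37 C, ONE-Glo luminescence endpoint.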

Test [5] in a line: qHTS RealTime-Glo MT Cell Viability Assay in HepG2 cells - 24 hour (AID 1224867). Note: nearly all actives have a fitted effect of over 50% in size. Note: potency is the fitted concentration of half-maximal effect. In a few lines: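 Compound treatment began 5 h after plating HepG2 cells (600/well) with NanoLuc luciferase and prosubstrate. Plates stayed at 37 C for 40 h; luminescence was captured at six time points, 0 h through 40 h.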
Test [6] in a line: qHTS RealTime-Glo MT Cell Viability Assay in HEK293 cells - 32 hour (AID 1224868). Note: nearly all actives have a fitted effect of over 50% in size. Note: potency is the fitted concentration of half-maximal effect. In a few lines: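 Quantitative high-throughput screen of the Tox21 10K library in HEK293: cells and RealTime-Glo reagents plated together, compound added at 5 h, luminescence monitored through 40 h at 37 C.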
The nature of test [7]: qHTS RealTime-Glo MT Cell Viability Assay in HepG2 cells - 40 hour (AID 1224870). Note: nearly all actives have a fitted effect of over 50% in size. Note: potency is the fitted concentration of half-maximal effect. In a few lines: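 HepG2 cells mixed with RealTime-Glo MT reagents (NanoLuc plus cell-permeant prosubstrate) were seeded at 600 cells/well, incubated 5 h at 37 C/5% CO2, then pinned with compounds in DMSO; nonlytic luminescence tracked viability during 40 h treatment.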
Test [8] is described as follows: A CellTox Green Cytotoxicity Assay to monitor cytotoxicity in HEK293 cells - 40 hour (AID 1224871). Note: nearly all actives have a fitted effect of over 45% in size. Note: potency is the fitted concentration of half-maximal effect. An outline of the steps:
(§1)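 Dead-cell fluorescence measured kinetically: asymmetric cyanine dye, HEK293, 600 cells/well, 5 h settle, 23 nL cpd/DMSO, 37 C, reads 0–40 h every 8 h.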

Test [9] in a line: qHTS assay to identify small molecule antagonists of the estrogen related receptor (ERR) signaling pathway from Tox21 library (AID 1224848). Note: nearly all actives have a fitted effect of over 50% in size. Note: potency is the fitted concentration of half-maximal effect. In a few lines: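 First, 2,000 ERR cells per well were plated and held 6 h at 37 C/5% CO2. Next, compounds in DMSO were pinned in and left 18 h at 37 C. Finally, ONE-Glo was added and luminescence read after 30 min at room temperature.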

The nature of test [10]: A CellTox Green Cytotoxicity Assay to monitor cytotoxicity in HEK293 cells - 0 hour (AID 1224869). Note: nearly all actives have a fitted effect of over 50% in size. An outline of the steps:
as §1

The mark [11] stands for this setting: at 92.4 µM (top of the series) unless noted.

Several values for one entry are separate records, joined by “and”; a condition that tells them apart may be missing. Identical values can stand only once. Results filed as inconclusive are left out. The source holds several records for some structures; these can differ, active in one and inactive in another. Activity calls are given as the source filed them. Unless noted, calls come from the whole dose curve; as a rule, active = well fitted curve in the direction sought with a large enough effect in the repeat runs; inconclusive = weak or mixed curves; inactive = no such curve, though single readings can be large; an effect the other way counts as inactive or inconclusive.
% is set by controls: 0 for no effect and ±100 for the full control effect.

Turning to `CC(C)(C)C1CCC(CC2=C(O)c3ccccc3C(=O)C2=O)CC1` (stereo unspecified), the Potency entry in test [1], in [2], in [3], in test [5], in test [6] and in [7] was “inactive” in each case. In test [4] (setting [11]), the activity change, positive = activation was -24.7% [at 42.5 µM] (inactive). Moreover, the Potency in [8] is 16.9 µM (active).

Turning to `Clc1ccc2nsnc2c1NC1=NCCN1`, the Potency entry in test [1], in test [2], in test [3], in test [9], in [5] and in [6] was “inactive” each time. Also, the Potency result in test [10] and in test [7] was “inactive” each time. Further, the activity change, positive = activation in test [4] (setting [11]) was -5.33% [at 42.5 µM] (inactive).

Take `O=C(O)c1ccc(Cl)c(Cl)c1`: the Potency result in test [1], in test [2], in test [3], in test [9], in test [5] and in test [6] was “inactive” throughout. In addition, the Potency entry in test [10] and in test [7] was “inactive” in each case. For the same compound, the activity change, positive = activation in [4] (setting [11]) is -1.94% (inactive).

Take `Oc1ccc2c(c1)-c1ccccc1C2`: the Potency result in test [1], in [2], in test [3], in test [5], in test [10] and in [7] was “inactive” in each case. The activity change, positive = activation in test [4] (setting [11]) is -22% (inactive).

For `Cc1ccc(O)c(C(C)(C)C)c1`, the Potency result in [1], in [2], in test [5], in test [6], in [10] and in [7] was “inactive” throughout. Besides, in test [3], the Potency is 89.6 µM (active).

For the compound `CCCCC(CC)COC(=O)c1ccccc1C(=O)O` (stereo unspecified), the Potency entry in test [1], in test [2], in [3], in [5], in test [10] and in [7] was “inactive” in each case. Also, the Potency entry in [8] was “inactive”. Besides, the activity change, positive = activation in [4] (setting [11]) was -12.5% (inactive).

As to `C/C=C(\C)C(=O)OCc1ccccc1`, the Potency entry in test [1], in [2], in test [3], in test [9], in test [5] and in test [6] was “inactive” throughout. Also, the Potency result in test [10] and in test [7] was “inactive” in each case. For the same compound, the activity change, positive = activation in [4] (setting [11]) is 5.16% (inactive).

`Cc1cc(N)c(S(=O)(=O)O)cc1Cl`: the Potency result in [1], in [2], in [3], in test [9], in test [5] and in test [6] was “inactive” throughout. The Potency entry in [7] and in test [8] was “inactive” throughout. In test [4] (setting [11]), the activity change, positive = activation is 5.22% (inactive).

Take `COC(=O)C1=C(C)NC(C)=C(C(=O)OCC(C)C)C1c1ccccc1[N+](=O)[O-]` (stereo unspecified): the Potency entry in test [1], in [2] and in test [10] was “inactive” each time. Also, the Potency in test [3] is 127 µM (active) and inactive; in test [9], 12.2 µM (active) and 21.1 µM (active); in [5] it was 49 µM (active); in test [6] it was 21.9 µM (active); in test [7] it was 49 µM (active) and inactive; in test [8], 49 µM (active) and inactive. Moreover, the activity change, positive = activation in [4] (at 42.5 µM (top of the series)) is -46.2% (inactive); in test [4] (at 92.4 µM (top of the series)) it was -62.2% (inactive).

As for `CC(C)C(C)(C)C(C)(C)C(C)(C)S`, the Potency result in [1], in [2], in test [3], in test [5] and in test [6] was “inactive” throughout.

For the compound `CCCCCCCC(=O)[O-].CCCCCCCC(=O)[O-].[Zn+2]`, the Potency entry in [1], in test [2], in [3], in test [5], in test [6] and in test [10] was “inactive” in each case. Besides, the Potency entry in test [7] and in [8] was “inactive” in each case.

Turning to `C[C@H]1[C@H]2CC[C@H]3[C@@H]4CC=C5C[C@@H](N(C)C)CC[C@]5(C)[C@H]4CC[C@]23CN1C`, the Potency entry in [1], in test [2], in test [3], in [9], in test [5] and in [10] was “inactive” throughout. The Potency entry in [7] and in [8] was “inactive” in each case.

As to `N#CC1(c2ccc(F)cc2)CCC(=O)CC1`, the Potency result in [1], in test [2], in test [3], in [9], in test [5] and in [6] was “inactive” each time. Besides, the Potency result in test [7] is “inactive”. Further, in [4] (setting [11]), the activity change, positive = activation is 6.11% [at 42.5 µM] (inactive).

As for `CNC(=O)c1ccccc1`, the Potency result in test [1], in test [2], in [3], in test [5], in test [6] and in test [10] was “inactive” in each case. In addition, in test [7], the Potency result was “inactive”.

For the compound `COc1cccc(N)c1`, the Potency entry in [1], in test [2], in test [3], in test [9], in test [5] and in test [6] was “inactive” each time. The Potency entry in [10], in [7] and in test [8] was “inactive” in each case. Moreover, the activity change, positive = activation in test [4] (setting [11]) is -25.2% (inactive).

In the case of `COCCCC/C(=N\OCCN)c1ccc(C(F)(F)F)cc1`, the Potency result in test [1], in test [2], in test [3], in test [9], in [5] and in test [7] was “inactive” each time. Moreover, the Potency result in test [8] was “inactive”. Besides, the activity change, positive = activation in test [4] (setting [11]) was -2.43% [at 42.5 µM] (inactive).

Consider `CC(C)OC(=O)c1cc2c(OCC(O)CNC(C)(C)C)cccc2[nH]1` (stereo unspecified), for which the Potency entry in test [1], in test [2], in test [3], in test [5], in [10] and in test [7] was “inactive” each time. In addition, the Potency in test [6] was 9.52 µM (active).

For `CCC(C)(C)C1CCCCC1OC(C)=O` (stereo unspecified), the Potency result in [1], in test [2], in [3], in [9], in test [5] and in [6] was “inactive” in each case. Besides, the Potency entry in test [10], in test [7] and in test [8] was “inactive” each time. Further, in test [4] (setting [11]), the activity change, positive = activation was -0.855% (inactive).

For `O=C1c2ccccc2Cc2ccccc21`, the Potency result in test [1], in test [2], in test [3], in [5], in test [10] and in [7] was “inactive” in each case. The activity change, positive = activation in test [4] (setting [11]) is -18.6% (inactive).

As to `Cc1ccc(-n2nc(C(C)(C)C)cc2NC(=O)Nc2ccc(OCCN3CCOCC3)c3ccccc23)cc1`, the Potency in test [1] was 49.2 µM (active). The Potency result in test [2], in [3], in test [5], in [10] and in test [7] was “inactive” each time. Moreover, the activity change, positive = activation in test [4] (setting [11]) is -18.8% [at 42.5 µM] (inactive).

In the case of `CCC(N)(CO)CO`, the Potency result in [1], in [2], in test [3], in test [9], in test [5] and in test [6] was “inactive” throughout. The Potency result in [10] and in [7] was “inactive” throughout. Besides, the activity change, positive = activation in test [4] (setting [11]) is 6.45% (inactive).
